Test results published in PubChem BioAssay (Tox21).
Results filed as inconclusive are left out. Active and inactive are the calls of the source. Unless noted, calls follow the shape of the dose curve; as a rule, active = well fitted curve in the direction sought with a large enough effect in the repeat runs; inconclusive = weak or mixed curves; inactive = no such curve, though single readings can be large; an effect the other way counts as inactive or inconclusive.

Assays:
[1] = qHTS assay to identify small molecule antagonists of the vitamin D receptor (VDR) signaling pathway - cell viability counter screen (AID 743225); also: nearly all actives have a fitted effect of over 50% in size
Method in brief: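 Parallel cytotoxicity test: VDR-UAS-bla HEK 293T, 3 nM (final) 1-alpha,25-dihydroxyvitamin D3 with test compound, 16 h, 37C. Endpoint is CellTiter-Glo luminescence in the same wells.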

[2] = qHTS assay to identify small molecule agonists of the NFkB signaling pathway - cell viability counter screen (AID 1159515; calls by dose curve; also: series mostly up to about 61 µM; nearly all actives have a fitted effect of over 55% in size)
Method in brief: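 Multiplexed viability readout: after the 5 hr compound exposure and 1.5 hr FRET substrate step, CellTiter-Glo reagent went into the same NFkB-bla ME-180 wells; ATP luminescence was measured after 30 min at room temperature.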

[3] = qHTS assay to identify small molecule agonists of the endoplasmic reticulum stress response signaling pathway (AID 1159516; active = well fitted activation curve with a large enough effect in the signal ratio in the repeat runs, not every such curve was filed as active; the % refers to the signal ratio)
Method in brief: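 Tox21 10K library screened in quantitative HTS format on ESRE-bla HeLa cells, a beta-lactamase reporter under ER stress response element control; 5 hr treatment, FRET read.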

[4] = qHTS assay to identify small molecule agonists of the endoplasmic reticulum stress response signaling pathway - cell viability counter screen (AID 1159517; calls by dose curve; also: series mostly up to about 61 µM; nearly all actives have a fitted effect of over 50% in size)
Method in brief: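 Counter-screen wells were identical to the reporter wells. Cells were plated at 1,500 per well and dosed for 5 hr, then read for luminescence 30 min after CellTiter-Glo addition.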

[5] = qHTS assay to identify small molecule antagonists of the retinoid-related orphan receptor gamma (ROR-gamma) signaling pathway - cell viability counter screen (AID 1159520); also: nearly all actives have a fitted effect of over 50% in size
Method in brief: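 Tet-on ROR gamma CHO cells were given compounds for 2 hr, then doxycycline hyclate at 1 uM final, and incubated 16 hr at 37 C. Viability was measured as ATP content by CellTiter-Glo luminescence.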

[6] = biological target: Nuclear receptor ROR-gamma (Homo sapiens) (UniProt P51449); assay: qHTS assay to identify small molecule antagonists of the retinoid-related orphan receptor gamma (ROR-gamma) signaling pathway (AID 1159521; also: nearly all actives have a fitted effect of over 50% in size; also: potency is read from the fitted curve at half-maximal effect)
Method in brief: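 Decreased RORE-driven luciferase luminescence indicates antagonism. Tet-on RORγ CHO cells received compound, then 1 uM final doxycycline 2 h later; signal read after 16 h incubation.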

[7] = qHTS assay to identify small molecule agonists of the AP-1 signaling pathway - cell viability counter screen (AID 1159525; calls by dose curve; also: nearly all actives have a fitted effect of over 55% in size)
Method in brief: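 AP-1-bla ME-180 cells in Opti-MEM with 0.5% dialyzed FBS, compound exposure 5 h at 37 C in 15-point titration. Viability read in the same wells as ATP content by CellTiter-Glo luminescence, normalised to tetra-n-octylammonium bromide and DMSO controls.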

[8] = qHTS assay to identify small molecule agonists of the AP-1 signaling pathway (AID 1159526; calls by dose curve)
[9] = qHTS assay to identify small molecule agonists of the RXR signaling pathway - cell viability counter screen (AID 1159529)
Method in brief: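 In this parallel viability measure, GeneBLAzer RXR-alpha HEK 293T cells (2% charcoal-stripped FBS) were given a 5 hr preincubation, treated with compounds 16 hr at 37 C, and read by CellTiter-Glo luminescence.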

[10] = qHTS assay to identify small molecule antagonists of the retinoid acid receptor (RAR) signaling pathway - cell viability counter screen (AID 1159551); also: nearly all actives have a fitted effect of over 35% in size
Method in brief: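 Cytotoxicity counter screen in C3RL4 cells: 6 h compound exposure with 1 uM retinol (final), viability from cellular ATP by luminescence.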

[11] = qHTS assay to identify small molecule agonists of the vitamin D receptor (VDR) signaling pathway - cell viability counter screen (AID 743224); also: nearly all actives have a fitted effect of over 50% in size; also: potency is read from the fitted curve at half-maximal effect
Method in brief: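 Viability is measured in the same wells as the VDR-bla reporter assay: after 16 h compound treatment and 2 h substrate loading, CellTiter-Glo is added and luminescence read 30 min later.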

[12] = biological target: Retinoic acid receptor RXR-alpha (Homo sapiens) (UniProt P19793); assay: qHTS assay to identify small molecule agonists of the RXR signaling pathway (AID 1159527; calls by dose curve; also: nearly all actives have a fitted effect of over 35% in size)
Sequence of Retinoic acid receptor RXR-alpha (Homo sapiens) (P19793 whole entry, looked up): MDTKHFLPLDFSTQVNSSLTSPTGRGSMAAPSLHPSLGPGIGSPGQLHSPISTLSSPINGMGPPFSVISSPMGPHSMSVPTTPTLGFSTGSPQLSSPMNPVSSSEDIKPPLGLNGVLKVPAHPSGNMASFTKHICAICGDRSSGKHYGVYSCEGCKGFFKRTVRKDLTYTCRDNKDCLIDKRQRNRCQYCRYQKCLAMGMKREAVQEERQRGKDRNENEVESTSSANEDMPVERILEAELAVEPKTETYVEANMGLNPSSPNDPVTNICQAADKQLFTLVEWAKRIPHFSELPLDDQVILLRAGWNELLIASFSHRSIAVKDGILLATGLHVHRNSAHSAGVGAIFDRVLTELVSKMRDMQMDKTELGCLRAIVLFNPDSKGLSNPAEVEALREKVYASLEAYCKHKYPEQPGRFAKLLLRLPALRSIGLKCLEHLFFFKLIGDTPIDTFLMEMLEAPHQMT
Method in brief: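 16 hr incubation of compound-treated RXR-alpha-UAS-bla HEK 293T cells (2% charcoal-stripped FBS, 37 C) preceded a 2 hr room-temperature LiveBLAzer FRET substrate step and blue/green fluorescence measurement.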

[13] = qHTS assay to identify small molecule antagonists of the retinoic acid receptor (RAR) signaling pathway (AID 1159552; also: nearly all actives have a fitted effect of over 50% in size; also: potency is read from the fitted curve at half-maximal effect)
Method in brief: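 C3RL4 RARE-luc cells, overnight plating; retinol 1 uM final added right after compound; 6 hr 37 C; luciferase read at 30 min RT.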

[14] = qHTS assay to identify small molecule agonists of the retinoic acid receptor (RAR) signaling pathway (AID 1159553)
Method in brief: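 Agonist activity was scored in C3RL4 cells bearing a retinoic acid response element luciferase construct. Cells were treated with compounds for 6 hr at 37 C, and luciferase signal was measured as luminescence.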

Measured: Potency

Cc1ccc(C)c2ccccc12
not listed: [11] | [12] | [13] | [14]
inactive: all other assays above

O=NN(CCO)CCO
not listed: [6]
inactive: all other assays above

CCNS(=O)(=O)C(F)(F)C(F)(F)C(F)(F)C(F)(F)C(F)(F)C(F)(F)C(F)(F)C(F)(F)F
not listed: [1] | [8] | [12] | [14]
inactive: all other assays above

O=C(N[C@@H]1N=C(c2ccccc2F)c2cccc3c2N(CC3)C1=O)c1cc2ccccc2[nH]1
not listed: [8]
inactive: all other assays above

C#CCO
not listed: [6] | [14]
inactive: all other assays above

CCC(C)c1cccc(C(C)CC)c1O (centres undefined)
inactive: [2] | [3] | [4] | [5] | [6] | [12] | [9]

C1=CCC=C1
not listed: [8] | [12] | [13] | [14]
inactive: all other assays above

NC1CCC(CC2CCC(N)CC2)CC1 (centres undefined)
not listed: [1] | [9] | [12] | [13] | [14]
inactive: all other assays above

CC1CN1 (centres undefined)
not listed: [6]
inactive: all other assays above

COc1cnc(OC)n2nc(NS(=O)(=O)c3c(OCC(F)F)cccc3C(F)(F)F)nc12
not listed: [12] | [13] | [14]
inactive: all other assays above

COP(=O)(OC)O/C(=C\Cl)c1cc(Cl)c(Cl)cc1Cl
active: [6] 38.6 µM
inactive: [2] | [3] | [4] | [5] | [9] | [10]

ClC1=C(Cl)[C@]2(Cl)[C@@H]3[C@H]4C[C@H]([C@@H]5O[C@H]45)[C@@H]3[C@@]1(Cl)C2(Cl)Cl
active: [11] 43.6 µM | [6] 27.3 µM
not listed: [8] | [9] | [12] | [14]
inactive: all other assays above

O=[N+]([O-])c1cccc2cccc([N+](=O)[O-])c12
active: [13] 54.7 µM
not listed: [7] | [14]
inactive: all other assays above

C[C@@H]1CC2=CC(=O)CC[C@@H]2[C@H]2CC[C@@]3(C)[C@@H](CC[C@]3(C)O)[C@@H]21
not listed: [6] | [13]
inactive: all other assays above

Clc1cc(Cl)c(-c2cc(Cl)c(Cl)cc2Cl)cc1Cl
not listed: [7] | [8] | [12]
inactive: all other assays above

CSC(C)(C)/C=N/O
not listed: [11] | [12] | [13] | [14]
inactive: all other assays above

CCN(CC)CCN1C(=O)CN=C(c2ccccc2F)c2cc(Cl)ccc21
not listed: [12] | [13] | [14]
inactive: all other assays above

CCC1(CC)C(=O)N=C(O)NC1=O
not listed: [7] | [8] | [14]
inactive: all other assays above

CC(Cl)CCl (centres undefined)
not listed: [6]
inactive: all other assays above

N#Cc1ccc(N(CC(N)=O)CC(F)(F)F)cc1C(F)(F)F
not listed: [6]
inactive: all other assays above

CCN(CC)Cc1nccn1-c1ccc([N+](=O)[O-])cc1C(=O)c1ccccc1Cl
not listed: [12] | [13] | [14]
inactive: all other assays above
